CBX7 inh = blocks human CBX7 binding to H3K27me3 peptide | 66,000 tested, 1.1% active | normalised signal (fraction of DMSO) (no concentration beside the values) | AlphaScreen His6-CBX7 / biotin-H3K27me3 peptide binding; stronger effect = lower value; in the data active = normalised signal below about 0.5
Target sequence (O95931 whole entry, looked up): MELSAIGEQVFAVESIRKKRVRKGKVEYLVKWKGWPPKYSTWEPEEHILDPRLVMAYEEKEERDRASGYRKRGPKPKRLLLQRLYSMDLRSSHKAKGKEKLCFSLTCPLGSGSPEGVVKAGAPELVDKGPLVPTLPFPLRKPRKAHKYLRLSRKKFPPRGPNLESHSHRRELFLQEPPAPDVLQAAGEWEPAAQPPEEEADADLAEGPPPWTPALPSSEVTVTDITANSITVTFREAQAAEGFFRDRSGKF
A number is an active result; – = inactive; ! = a repeat was not active. Only a selection was taken, and hits are over-represented in it overall.

SMILES	CBX7 inh
CCC(=O)N1CCc2cc(S(=O)(=O)NCCN(C)C)ccc21	–
COc1cccc2cc(-c3nnc(Nc4ccccc4)s3)c(=O)oc12	–
COc1ccc(OC)c(S(=O)(=O)NCCc2c(C)[nH]c3ccc(OC)cc23)c1	–
CCN(CC)CCNC(=O)c1ccc2c(c1)N(Cc1cc(C)ccc1C)C(=O)c1ccccc1S2	–
CCc1ccc2oc(-c3ccc(NC(=O)c4ccccc4)cc3)nc2c1	–
COc1ccc(CN2C(=O)c3cccnc3C2Nc2ccc(Br)c(C)c2)cc1 (stereo not given)	0.149
O=C(Cn1c(C(=O)c2ccccc2)nc2ccccc21)c1ccccc1	–
Cc1ccccc1NC(=O)CN(C)S(=O)(=O)c1cnc[nH]1	–
COc1ccc(Nc2c(-c3ccccn3)nc3cc(C)ccn23)cc1	0
Cc1ccc(NC(=O)C2(N(C)C(=O)Cc3nc(N)n[nH]3)CCCCC2)cc1	–
CCOc1ccc(NC(=O)c2cnn(-c3ccccc3)c2NC(=O)c2cccc(F)c2)cc1	–
O=C(O)c1ccc(N2C(=O)CC(N3CCN(c4ncccn4)CC3)C2=O)cc1 (stereo not given)	–
O=C1CN(C(=O)COc2ccccc2)C(c2ccccc2)c2cc(Br)ccc2N1 (stereo not given)	0.48
Cc1cc(NC(=O)C2CC2)n(-c2nc3ccccc3[nH]2)n1	–
CCOc1cc2c(cc1OCC)C1C(C(=O)Nc3ccccc3C)c3ccccc3C(=O)N1CC2 (stereo not given)	–
COc1ccc(-c2ccc(=O)n(CC(=O)NCCc3ccc(S(N)(=O)=O)cc3)n2)cc1	–
CCCc1nc2ccccc2n1CC(O)COc1c(C)cc(C)cc1C (stereo not given)	–
CCn1c(SCC(=O)Nc2ccc(C(F)(F)F)cc2)nnc1-c1c[nH]c2ccccc12	–
CCCn1cnc2cc(NCc3ccccc3Cl)ccc21	–
N#Cc1nc(COc2ccc(Cl)cc2)oc1NCCCn1ccnc1	–
COc1ccc(-c2noc(N(C)CC(=O)Nc3ccc(OC)cc3OC)n2)cc1	–
O=C(CC1(O)C(=O)N(CCc2ccccc2)c2ccc(Br)cc21)c1ccccc1 (stereo not given)	–
CCOC(=O)c1ccc(NC(=O)CCN2N=C(c3ccccc3)CCC2=O)cc1	–
COCCCNC(=O)CN1CCN(Cc2ccccc2C)C1=O	–
CCOc1ccc(-c2cn(-c3ccc(C)c(F)c3)c(=O)[nH]2)cc1Cl	–
SMILES	CBX7 inh
CCCOc1ccc(C2C(=O)N(C3CCCCCC3)CC(=O)N2C2CCCC2)cc1OC (stereo not given)	–
COC(=O)c1c[nH]n2c(=O)c(Cc3cc(C)ccc3C)c(C)nc12	–
Cc1cccc(NC(=O)CSc2nccn2-c2ccc(Cl)cc2)c1C	0.44
Cc1ccc(NC(=O)CCc2nnc3ccc(NCCc4sccc4C)nn23)cc1	–
COC(CNC(=O)c1ccc2c(c1)N(Cc1ccccc1C)C(=O)c1ccccc1S2=O)OC (stereo not given)	–
FC(F)(F)c1cc(-c2ccccc2)nc(N2CCN(c3ccccc3)CC2)n1	–
Cc1ccc(C(=O)Nc2ccccc2C(=O)O)cc1S(=O)(=O)N1CCCCC1	–
CCN(CC)CC(O)Cn1c(C)c(C)c2ccccc21 (stereo not given)	–
Cc1c(C(=O)NCc2ccccc2)oc2ccc(S(=O)(=O)N3CCCCC3)cc12	–
CCc1ccc2oc(-c3cccc(NC(=O)c4ncn[nH]4)c3)nc2c1	0.013
O=C(c1n[nH]c(=O)c2ccccc12)N1CCN(c2ccccn2)CC1	–
COc1cc2[nH]cc(S(=O)(=O)c3ccc(F)cc3)c(=O)c2cc1OC	–
COc1ccccc1CNc1ccc2c(c1)ncn2-c1ccccc1OC	–
O=C(CSc1nnnn1-c1ccc(Cl)cc1)Nc1ccccc1Cl	–
Cn1c(-c2cc(-c3ccccc3)c3cc(Br)ccc3n2)nc2ccccc21	–
NC(=O)C1CCN(CC(=O)Nc2c3c(nc4ccccc24)CCC3)CC1	–
Cc1ccc(-c2nc3cnccn3c2Nc2ccc(C(C)C)cc2)cc1	–
O=C(Nc1nnc(-c2ccccc2)o1)c1ccc(F)c(S(=O)(=O)N2CCOCC2)c1	0.12!
CCN(c1ccccc1)S(=O)(=O)c1ccc(C(=O)Nc2nnc(C3CC3)o2)cc1	0.0661
Cc1ccccc1OCc1nc(C#N)c(NCCCn2ccnc2)o1	–
O=C(CN1CCCCC1)Nc1c2c(nc3c1CCC3)CCCC2	0.45
CC(NC(=O)c1c(F)cccc1F)C(c1cccs1)N1CCN(c2ccccc2F)CC1 (stereo not given)	–
NC(=O)c1ccc(-c2ncc(-c3ccccc3)o2)cc1	0.42
O=C1CN(C(=O)CC2CCCCC2)C(c2ccccc2)c2cc(Cl)ccc2N1 (stereo not given)	–
COc1ccc(CN2C(=O)N(c3ccc(C)cc3)C(=O)C2CC(=O)Nc2ccc(OC)cc2)cc1 (stereo not given)	–
SMILES	CBX7 inh
Cn1c(=O)c2c(-c3ccccc3)n(Cc3ccc(Cl)cc3)cc2n(C)c1=O	–
Cc1oc(-c2cccc(Cl)c2)nc1CS(=O)(=O)CC(=O)NCCCc1ccccc1	–
CCN(CC)CCCC(C)Nc1ccnc2ccc(-c3ccccc3)cc12 (stereo not given)	–
Cc1cc2ncn(CC(O)COCC3CC=CCC3)c2cc1C (stereo not given)	–
COc1ccc(/C=C/c2cc(C(F)(F)F)[nH]c(=O)n2)cc1OC	–
CCn1cnc2cc(NCc3cccc(OC)c3)ccc21	–
CCN(CC)c1cc(C)c2cc(NC(=O)Cc3ccc(C)cc3)ccc2n1	–
COc1ccc(-c2nc(-c3ccccc3)c(-c3ccc(F)cc3)[nH]2)c(OC)c1C	0.485
CCc1ccc2c(c1)c(=O)c(S(=O)(=O)c1ccccc1)cn2CC(=O)Nc1ccc(C)c(Cl)c1	–
COc1ccc(Nc2oc(COc3ccccc3F)nc2C#N)cc1	–
CC(C)c1ccc(NC(=O)C(c2ccccc2)N2CCCCC2)cc1 (stereo not given)	–
Oc1ccc(-c2nc(-c3ccccc3)c(-c3cccs3)[nH]2)cc1	0.467
Cc1ccc2nc(-c3ccccn3)c(Nc3ccc(F)cc3)n2c1	0.212
Cc1cccc(CN2CCN(CC(=O)NC3CCCC(C)C3C)C2=O)c1 (stereo not given)	–
COc1ccc(NC(=O)c2cc3n(n2)C(C(F)(F)F)CC(c2ccc4c(c2)OCO4)N3)cc1Cl (stereo not given)	–
CC1CCCN(S(=O)(=O)c2ccc(C(=O)Nc3nnc(-c4ccccc4Cl)o3)cc2)C1 (stereo not given)	0.01
CC(=O)N1CCc2cc(S(=O)(=O)NC(C(=O)NCCN(C)Cc3ccccc3)C(C)C)ccc21 (stereo not given)	–
Cc1ccc(C)c(N2CC(c3nc4ccccc4n3CCOc3ccccc3)CC2=O)c1 (stereo not given)	–
Cc1ccc(OCCn2c(C3CC(=O)N(c4cc(C)ccc4C)C3)nc3ccccc32)cc1 (stereo not given)	0.494
COc1ccc(S(=O)(=O)Nc2cccc(C)c2C)c2cccnc12	–
Cc1ccc(S(=O)(=O)N2CCC(C(=O)NCCCO)CC2)cc1	–
Cc1nnc(NC(=O)c2ccc(S(=O)(=O)N3CC(C)OC(C)C3)cc2)o1 (stereo not given)	0.0066
Cc1nc2c(C(=O)NC3CCCC3)c[nH]n2c(=O)c1Cc1ccc(Cl)cc1	–
CCC1CCCCN1S(=O)(=O)c1ccc(C(=O)Nc2nnc(-c3ccccc3Cl)o2)cc1 (stereo not given)	0.0546
COc1ccc(-c2cn(-c3ccc(C)c(C)c3)c(=O)[nH]2)cc1OC	–
COc1cc(OC)cc(-c2nnc(NC(=O)c3ccc(S(=O)(=O)N4CC(C)OC(C)C4)cc3)o2)c1 (stereo not given)	–
